# Source: PubChem BioAssay (Tox21)
# Unmarked numbers belong to inactive results. Inconclusive results are not listed. Entries that show only a call come without a potency. Activity calls are given as the source filed them. Calls follow the shape of the dose curve; as a rule, active = well fitted curve in the direction sought with a large enough effect in the repeat runs; inconclusive = weak or mixed curves; inactive = no such curve, though single readings can be large; an effect the other way counts as inactive or inconclusive.
# How the values were obtained:
# [1] = Human pregnane X receptor (PXR) small molecule agonists, qHTS cell viability counter screen (AID 1346977); also: nearly all actives have a fitted effect of over 50% in size; also: potency is read from the fitted curve at half-maximal effect
# Method in brief: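 PXR-Luc HepG2, 2,000 cells/well, 5% charcoal-stripped FBS; 5hr settle; cpd 24hr, 37C/5% CO2; CellTiter-Fluor at 23hr, read 1hr later (fluorescence).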
# [2] = Caspase-3/7 induction in HepG2 cells by small molecules, qHTS assay (AID 1346978); also: nearly all actives have a fitted effect of over 15% in size; also: potency is read from the fitted curve at half-maximal effect
# Method in brief: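 Wild-type HepG2 cells, 2,000/well, settled 5 hr at 37 C and 5% CO2, then compound-treated for 17 hr; caspase-3/7 activity read by luminescent Caspase-Glo 3/7 after 30 min at room temperature.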
# [3] = Caspase-3/7 induction in CHO-K1 cells by small molecules, qHTS cell viability counter screen (AID 1346979); also: nearly all actives have a fitted effect of over 35% in size; also: potency is read from the fitted curve at half-maximal effect
# Method in brief: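 Cells (CHO-K1, wild type) are plated at 1,500 per well and incubated 5hr. Test compounds in DMSO are then pinned in, followed by 16hr at 37C and 5% CO2. Viability is read by CellTiter-Fluor fluorescence after 1hr.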
# [4] = Caspase-3/7 induction in CHO-K1 cells by small molecules, qHTS assay (AID 1346980); also: nearly all actives have a fitted effect of over 15% in size; also: potency is read from the fitted curve at half-maximal effect
# Method in brief: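 Wild-type CHO-K1 cells exposed to compounds for 17hr at 37 C, 5% CO2. Caspase-3/7 activity then measured by Caspase-Glo 3/7 luminescence after 30min at room temperature.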
# [5] = Caspase-3/7 induction in HepG2 cells by small molecules, qHTS cell viability counter screen (AID 1346981); also: nearly all actives have a fitted effect of over 30% in size; also: potency is read from the fitted curve at half-maximal effect
# Method in brief: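 Wild-type HepG2 cells, 2,000/well, settled 5 hr at 37 C, 5% CO2 before compound addition. Viability read by CellTiter-Fluor fluorescence, reagent added after 16 hr compound exposure, then 1 hr at 37C, in the same wells as the caspase read.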
# [6] = target: Cytochrome P450 2D6 (Homo sapiens) (UniProt P10635); test: Cytochrome P450 Family 2 Subfamily D Member 6 (CYP2D6) small molecule antagonists: luciferase reporter qHTS assay (AID 1671196); also: nearly all actives have a fitted effect of over 50% in size; also: potency is read from the fitted curve at half-maximal effect
# Method in brief: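 Cell-free P450-Glo system: CYP2D6 with proluciferin substrate was pre-incubated with compound for 10 min, then reacted with NADPH regeneration for 1 h at room temperature. Luciferin product was detected after 20 min, and data were reported as relative luminescence units.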
# [7] = target: Nuclear receptor subfamily 1 group I member 2 (Homo sapiens) (UniProt O75469); test: Human pregnane X receptor (PXR) small molecule agonists, qHTS assay (AID 1346982); also: nearly all actives have a fitted effect of over 35% in size; also: potency is read from the fitted curve at half-maximal effect
# Method in brief: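 PXR-Luc HepG2 reporter cells (CYP3A4-driven luciferase) in 5% charcoal-stripped FBS medium, plated 5 h before compound addition, then treated 24 h at 37C. Luciferase read by ONE-Glo luminescence after 30 min at room temperature.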
# [8] = target: Nuclear receptor subfamily 1 group I member 2 (Rattus norvegicus) (UniProt Q9R1A7); test: Rat pregnane X receptor (rPXR) activation by small molecules, qHTS assay (AID 1346983); details: rPXR luciferase reporter cells, One-Glo luminescence, 24 h; max activation: stronger effect = higher value; also: nearly all actives have a fitted effect of over 20% in size; also: potency is read from the fitted curve at half-maximal effect
# Method in brief: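 Cell-based rPXR activation assay: rPXR cells, 2,000 per well, rested 5hr at 37 C, then exposed to compounds in DMSO for 24 hr at 37 C. Luciferase activity read by One-Glo luminescence after 30 min at room temperature.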
# [9] = target: Nuclear receptor subfamily 1 group I member 2 (Homo sapiens) (UniProt O75469); test: Human pregnane X receptor (PXR) activation by small molecules, qHTS assay (AID 1346985); also: nearly all actives have a fitted effect of over 40% in size; also: potency is read from the fitted curve at half-maximal effect
# Method in brief: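 DPX-2 cells (HepG2 co-transfected with a PXR response element and a CYP3A4-promoter luciferase construct) were seeded at 2,000 per well, rested 5 hr at 37C, then exposed to DMSO-dissolved compounds for 24 hr. Activation was read as luciferase luminescence.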
# [10] = target: Nuclear receptor subfamily 1 group I member 2 (Homo sapiens) (UniProt O75469); test: CYP3A4 induction through human pregnane X receptor (PXR) by small molecules, qHTS assay (AID 1346984); also: nearly all actives have a fitted effect of over 40% in size
# Method in brief: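 DPX-2 HepG2 cells carrying a PXR response element and CYP3A4-promoter luciferase construct, treated with compounds 24 hr at 37C. Then P450-Glo CYP3A4 Luciferin-IPA substrate (3uM final) for 3 hr at 37C, One-Glo added, luminescence read.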
# Chain of Nuclear receptor subfamily 1 group I member 2 (Rattus norvegicus) (Q9R1A7 whole entry, looked up): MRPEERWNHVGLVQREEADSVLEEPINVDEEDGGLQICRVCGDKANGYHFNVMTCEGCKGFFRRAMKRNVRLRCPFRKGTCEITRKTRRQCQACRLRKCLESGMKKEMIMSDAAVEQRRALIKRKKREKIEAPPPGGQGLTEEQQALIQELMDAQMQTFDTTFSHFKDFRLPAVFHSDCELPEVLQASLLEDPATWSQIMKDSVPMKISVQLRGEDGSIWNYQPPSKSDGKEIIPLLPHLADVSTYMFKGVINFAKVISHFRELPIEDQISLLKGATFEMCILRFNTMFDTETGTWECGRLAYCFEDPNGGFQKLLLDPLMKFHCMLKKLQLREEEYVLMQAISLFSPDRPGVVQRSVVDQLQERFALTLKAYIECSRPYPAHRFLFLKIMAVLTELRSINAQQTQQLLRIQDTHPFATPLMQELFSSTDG
# Chain of Cytochrome P450 2D6 (Homo sapiens) (P10635 whole entry, looked up): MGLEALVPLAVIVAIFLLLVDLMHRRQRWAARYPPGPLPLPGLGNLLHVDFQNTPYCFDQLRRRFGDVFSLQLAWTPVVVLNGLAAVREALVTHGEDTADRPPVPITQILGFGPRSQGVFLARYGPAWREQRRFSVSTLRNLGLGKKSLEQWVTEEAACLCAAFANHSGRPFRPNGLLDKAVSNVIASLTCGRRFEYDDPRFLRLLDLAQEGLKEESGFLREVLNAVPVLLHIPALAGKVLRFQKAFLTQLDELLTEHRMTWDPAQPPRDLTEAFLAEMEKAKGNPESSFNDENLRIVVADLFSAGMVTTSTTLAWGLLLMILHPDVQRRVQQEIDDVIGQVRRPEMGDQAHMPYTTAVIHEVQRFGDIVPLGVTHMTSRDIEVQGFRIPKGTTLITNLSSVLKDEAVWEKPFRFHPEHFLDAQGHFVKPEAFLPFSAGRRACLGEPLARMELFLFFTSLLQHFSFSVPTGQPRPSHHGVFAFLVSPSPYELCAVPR
structure (smiles),measurement,setting,value
CC1=NC(C)OC1C (centres undefined),Potency,[1],inactive
same,Potency,[2],inactive
same,Potency,[3],inactive
same,Potency,[4],inactive
same,Potency,[5],inactive
same,Potency,[6],71 µM (active)
CCCCCCCC/C=C\CCCCCCCCOCCO,Potency,[1],15.9 µM (active)
same,Potency,[2],inactive
same,Potency,[3],35.5 µM (active)
same,Potency,[4],inactive
same,Potency,[5],35.5 µM (active)
same,Potency,[7],3.98 µM (active)
same,Potency,[6],inactive
CC(C)(C)c1ccc(C(=O)CCCN2CCC(OC(c3ccccc3)c3ccccc3)CC2)cc1,Potency,[1],21.1 µM (active)
same,Potency,[2],29.8 µM (active)
same,Potency,[3],18.8 µM (active)
same,Potency,[4],21.1 µM (active)
same,Potency,[5],29.8 µM (active)
same,max activation,[8],-2.11%
CN(C/C=C/C#CC(C)(C)C)Cc1cccc2ccccc12,Potency,[1],inactive
same,Potency,[2],inactive
same,Potency,[3],inactive
same,Potency,[4],inactive
same,Potency,[5],inactive
same,max activation,[8],0.136%
same,Potency,[6],0.275 µM (active)
CCCCCCCC[N+](CCCCCCCC)(CCCCCCCC)CCCCCCCC,Potency,[1],5.44 µM (active)
same,Potency,[2],15.3 µM (active)
same,Potency,[3],8.62 µM (active)
same,Potency,[5],21.6 µM (active)
same,Potency,[7],3.06 µM (active)
same,Potency,[6],0.563 µM (active)
Clc1ccc2n[nH]nc2c1,Potency,[1],inactive
same,Potency,[2],inactive
same,Potency,[3],inactive
same,Potency,[4],inactive
same,Potency,[5],inactive
same,Potency,[7],inactive
same,Potency,[6],inactive
NNc1nc(-c2ccc([N+](=O)[O-])cc2)cs1,Potency,[1],27.3 µM (active)
same,Potency,[2],inactive
same,Potency,[3],27.3 µM (active)
same,Potency,[4],inactive
same,Potency,[5],30.6 µM (active)
same,Potency,[6],14.2 µM (active)
CCC1=C[C@@H]2CN(C1)Cc1c([nH]c3ccccc13)[C@@](C(=O)OC)(c1cc3c(cc1OC)N(C)[C@H]1[C@@](O)(C(=O)OC)[C@H](OC(C)=O)[C@]4(CC)C=CCN5CC[C@]31[C@@H]54)C2,Potency,[1],13.3 µM (active)
same,Potency,[2],inactive
same,Potency,[3],0.668 µM (active)
same,Potency,[4],inactive
same,Potency,[5],13.3 µM (active)
same,Potency,[8],3.55 µM (active)
same,Potency,[9],8.91 µM (active)
same,Potency,[6],inactive
O=C(Nc1cccc(C(F)(F)F)c1)c1cc(Br)cc(Br)c1O,Potency,[1],2.73 µM (active)
same,Potency,[2],inactive
same,Potency,[3],6.86 µM (active)
same,Potency,[4],inactive
same,Potency,[7],17.2 µM (active)
same,max activation,[8],-18.6%
same,Potency,[10],inactive
same,Potency,[9],inactive
same,Potency,[6],inactive
C=C(C)C(=O)OCC(O)COc1ccc(C(C)(C)c2ccc(OCC(O)COC(=O)C(=C)C)cc2)cc1 (centres undefined),Potency,[1],inactive
same,Potency,[2],inactive
same,Potency,[3],54.5 µM (active)
same,Potency,[4],inactive
same,Potency,[7],27.3 µM (active)
same,Potency,[6],39.9 µM (active)
O=C1CCCCCN1SSN1CCCCCC1=O,Potency,[1],inactive
same,Potency,[2],inactive
same,Potency,[3],54.5 µM (active)
same,Potency,[4],inactive
same,Potency,[5],inactive
same,Potency,[6],inactive
CCOC(=O)c1nc(C(Cl)(Cl)Cl)n(-c2ccc(Cl)cc2Cl)n1,Potency,[1],54.5 µM (active)
same,Potency,[2],inactive
same,Potency,[3],54.5 µM (active)
same,Potency,[4],inactive
same,Potency,[7],19.3 µM (active)
same,Potency,[6],14.2 µM (active)
O=[N+]([O-])c1cc(Cl)c(Cl)c(Cl)c1Cl,Potency,[1],inactive
same,Potency,[2],inactive
same,Potency,[3],60.9 µM (active)
same,Potency,[4],inactive
same,Potency,[5],inactive
same,Potency,[7],60.9 µM (active)
same,Potency,[6],inactive
Clc1ccc2cc3ccccc3cc2c1,Potency,[1],inactive
same,Potency,[2],inactive
same,Potency,[3],inactive
same,Potency,[4],inactive
same,Potency,[5],inactive
same,Potency,[6],inactive
CC(C)(C)c1ccc(C(=O)O)cc1,Potency,[1],inactive
same,Potency,[2],inactive
same,Potency,[3],inactive
same,Potency,[4],inactive
same,Potency,[5],inactive
same,Potency,[6],inactive
CC[C@@]1(O)C(=O)OCc2c1cc1n(c2=O)Cc2c-1nc1ccccc1c2/C=N/OC(C)(C)C,Potency,[1],0.237 µM (active)
same,Potency,[2],0.335 µM (active)
same,Potency,[3],0.75 µM (active)
same,Potency,[4],11.9 µM (active)
same,Potency,[7],inactive
same,Potency,[6],inactive
CCCCN1CCCC[C@H]1C(=O)Nc1c(C)cccc1C,Potency,[1],inactive
same,Potency,[2],inactive
same,Potency,[3],inactive
same,Potency,[4],inactive
same,Potency,[5],inactive
same,Potency,[6],0.617 µM (active)
CCCCCCCCCCCCCCCCCC[N+](C)(C)C,Potency,[1],54.6 µM (active)
same,Potency,[2],inactive
same,Potency,[3],27.4 µM (active)
same,Potency,[4],inactive
same,Potency,[7],inactive
same,Potency,[6],0.635 µM (active)
CCCCc1oc2ccc(NS(C)(=O)=O)cc2c1C(=O)c1ccc(OCCCN(CCCC)CCCC)cc1,Potency,[1],18.8 µM (active)
same,Potency,[2],18.8 µM (active)
same,Potency,[3],16.8 µM (active)
same,Potency,[4],inactive
same,Potency,[5],26.6 µM (active)
same,Potency,[6],11 µM (active)
CCC(C)Nc1ccc(NC(C)CC)cc1 (centres undefined),Potency,[1],12.4 µM (active)
same,Potency,[2],inactive
same,Potency,[3],17.6 µM (active)
same,Potency,[4],inactive
same,Potency,[5],27.8 µM (active)
same,Potency,[6],2.88 µM (active)
CC(C)(C)C(=O)OCOC(=O)[C@@H]1N2C(=O)[C@@H](NC(=O)[C@H](N)c3ccccc3)[C@H]2SC1(C)C,Potency,[1],inactive
same,Potency,[2],inactive
same,Potency,[3],inactive
same,Potency,[4],inactive
same,Potency,[5],inactive
same,max activation,[8],-1.52%
same,Potency,[10],inactive
same,Potency,[9],inactive
same,Potency,[6],inactive
CC/C(=C(\c1ccc(O)cc1)c1ccc(OCCN(C)C)cc1)c1ccccc1,Potency,[1],19.4 µM (active)
same,Potency,[2],34.4 µM (active)
same,Potency,[3],34.4 µM (active)
same,Potency,[5],43.4 µM (active)
same,Potency,[7],6.87 µM (active)
same,Potency,[6],40 µM (active)
CCCCN(CCCC)C(=O)N(CCCC)CCCC,Potency,[1],inactive
same,Potency,[2],inactive
same,Potency,[4],inactive
same,Potency,[5],inactive
same,Potency,[7],inactive
COC(=O)C1=C(C)NC(C)=C(C(=O)OCCc2ccc(N3CCN(C(c4ccccc4)c4ccccc4)CC3)cc2)C1c1cccc([N+](=O)[O-])c1 (centres undefined),Potency,[1],inactive
same,Potency,[2],inactive
same,Potency,[4],inactive
same,Potency,[5],inactive
same,Potency,[7],inactive
same,Potency,[6],inactive
Cc1cccc(CN2CCN(C(c3ccccc3)c3ccc(Cl)cc3)CC2)c1 (centres undefined),Potency,[1],inactive
same,Potency,[2],inactive
same,Potency,[4],inactive
same,Potency,[5],inactive
same,Potency,[7],inactive
same,max activation,[8],-4.36%
same,Potency,[10],inactive
same,Potency,[9],inactive
same,Potency,[6],3.09 µM (active)
c1ccc(CSCc2ccccc2)cc1,Potency,[1],inactive
same,Potency,[2],inactive
same,Potency,[4],inactive
same,Potency,[5],inactive
same,Potency,[7],27.2 µM (active)
O=C(NO)C1(NS(=O)(=O)c2ccc(Oc3ccc(F)cc3)cc2)CCOCC1,Potency,[1],inactive
same,Potency,[2],inactive
same,Potency,[4],inactive
same,Potency,[5],inactive
same,Potency,[7],inactive
same,Potency,[6],inactive
CCCC(c1cc(C(C)(C)C)c(O)cc1C)c1cc(C(C)(C)C)c(O)cc1C,Potency,[1],17.4 µM (active)
same,Potency,[2],24.6 µM (active)
same,Potency,[4],inactive
same,Potency,[5],22 µM (active)
same,Potency,[7],1.96 µM (active)
same,Potency,[6],28.6 µM (active)
[Cl][Au]([Cl])[Cl],Potency,[1],13.7 µM (active)
same,Potency,[2],inactive
same,Potency,[4],inactive
same,Potency,[5],68.6 µM (active)
O=S1(=O)CC(Cl)(Cl)C(Cl)(Cl)C1,Potency,[1],2.73 µM (active)
same,Potency,[2],inactive
same,Potency,[4],0.486 µM (active)
same,Potency,[5],17.2 µM (active)
same,Potency,[7],0.545 µM (active)
same,Potency,[6],inactive
Nc1ccc2cc(S(=O)(=O)O)cc(O)c2c1N=Nc1ccccc1C(F)(F)F,Potency,[1],61.1 µM (active)
same,Potency,[2],inactive
same,Potency,[4],inactive
same,Potency,[5],54.5 µM (active)
same,Potency,[7],inactive
same,Potency,[6],inactive
COc1ccc(-c2ccc3cc(C(=O)O)ccc3c2)cc1C12CC3CC(CC(C3)C1)C2,Potency,[1],inactive
same,Potency,[2],inactive
same,Potency,[4],inactive
same,Potency,[5],inactive
same,Potency,[7],inactive
same,max activation,[8],-8.07%
same,Potency,[10],inactive
same,Potency,[9],inactive
CCN1/C(=C/C=C/c2sc3ccccc3[n+]2CC)Sc2ccccc21,Potency,[1],5.17 µM (active)
same,caspase activation,[2],-8.48% [at 19 µM]
same,caspase-3/7 activation,[4],0.607% [at 19 µM]
same,Potency,[5],10.3 µM (active)
same,activation,[7],29.7% [at 19 µM]
same,max activation,[8],-26.5%
same,Potency,[10],inactive
same,Potency,[9],inactive
same,Potency,[6],12 µM (active)
